Compounds without any hit were thinned out: in the full panel of roughly 83,000, 20% have a hit.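 Each cell line was grown in a 96-well plate and treated with one concentration of compound for 48 hours. Values below 10 were considered active.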 Active and inactive are the calls of the source.
Key:
Assay in all cases: NCI-60 one-dose screen, 48 h (100 = growth as untreated, 0 = no growth, -100 = all killed)
Settings in all cases: 10 µM unless noted
T-47D breast = test system: T-47D breast
BT-549 breast = test system: BT-549 breast
MDA-MB-435 melanoma = test system: MDA-MB-435 melanoma
SW-620 colon = test system: SW-620 colon
MCF7 breast = test system: MCF7 breast
HCT-116 colon = test system: HCT-116 colon
HCC-2998 colon = test system: HCC-2998 colon
KM12 colon = test system: KM12 colon

Measured: growth

CN(C)c1ccc(C(=C2C=CC(=[N+](C)C)C=C2)c2ccc(N(C)C)cc2)cc1
active: T-47D breast -19.2% | BT-549 breast -66% | MDA-MB-435 melanoma -82.6% | SW-620 colon -67.2% | MCF7 breast -71.6% | HCT-116 colon -83.3% | HCC-2998 colon -91.6%

CC12CCC(O)CC1=CCC1C2CCC2(C)C3=NN=CC3CC12 (centres undefined)
inactive: T-47D breast 110% | BT-549 breast 124% | MDA-MB-435 melanoma 53% | SW-620 colon 103% | MCF7 breast 107% | HCT-116 colon 108% | HCC-2998 colon 107% | KM12 colon 94.3%

COC(=O)C(=[N+]=[N-])C(=O)c1ccc([N+](=O)[O-])o1
inactive: T-47D breast 89.7% | BT-549 breast 101% | MDA-MB-435 melanoma 103% | SW-620 colon 44% | MCF7 breast 65.1% | HCT-116 colon 73.4% | HCC-2998 colon 107% | KM12 colon 94.9%

NC(=S)N/N=C\c1nccc2c(C(F)(F)F)cccc12
active: BT-549 breast 7.77% | HCT-116 colon 9.27%
inactive: T-47D breast 13.9% | MDA-MB-435 melanoma 32.6% | SW-620 colon 29.8% | MCF7 breast 10.5% | HCC-2998 colon 26.6% | KM12 colon 16%

C=C(C(N)=O)C(N)C(=O)O (centres undefined)
inactive: T-47D breast 106% | BT-549 breast 108% | MDA-MB-435 melanoma 123% | SW-620 colon 109% | MCF7 breast 102% | HCT-116 colon 92.4% | HCC-2998 colon 108% | KM12 colon 95.9%

CC1(C)OCC(COC(c2ccccc2)(c2ccccc2)c2ccccc2)O1 (centres undefined)
inactive: T-47D breast 84.3% | BT-549 breast 119% | MDA-MB-435 melanoma 106% | SW-620 colon 104% | MCF7 breast 100% | HCT-116 colon 89.7% | HCC-2998 colon 97.4% | KM12 colon 96.5%

Oc1ccc2c(c1)CCc1ccccc1-2
inactive: T-47D breast 86.3% | BT-549 breast 106% | MDA-MB-435 melanoma 96.6% | SW-620 colon 103% | MCF7 breast 103% | HCT-116 colon 97.7% | HCC-2998 colon 102% | KM12 colon 113%

O=Nc1ccc2ccccc2c1O
inactive: T-47D breast 51.5% | BT-549 breast 100% | SW-620 colon 61.8% | MCF7 breast 69.9% | HCC-2998 colon 103% | KM12 colon 79.3%
active: MDA-MB-435 melanoma -73.9% | HCT-116 colon 6.58%

O=C1C=Cc2ccccc2/C1=C/c1nc(-c2ccccc2)oc1O
inactive: T-47D breast 65.5% | BT-549 breast 102% | MDA-MB-435 melanoma 97.5% | SW-620 colon 97.4% | MCF7 breast 39.6% | HCT-116 colon 81.5% | HCC-2998 colon 129% | KM12 colon 92.1%

O=C(O)c1cc2c(s1)C(=O)c1sccc1C2=O
active: BT-549 breast -89.8% | MDA-MB-435 melanoma -99.6% | SW-620 colon -3.95% | MCF7 breast -56.6% | HCT-116 colon -27.7% | HCC-2998 colon 8.88%
inactive: T-47D breast 36% | KM12 colon 79.9%

COC(=O)c1nc(=S)[nH]c(C(=O)OC)c1C(=O)c1ccc(Cl)c(Cl)c1
inactive: T-47D breast 100% | BT-549 breast 129% | MDA-MB-435 melanoma 106% | SW-620 colon 106% | MCF7 breast 97.4% | HCT-116 colon 106% | HCC-2998 colon 113% | KM12 colon 112%

CN(C)CCN(C)CC(C)(C)C(=O)/C=C/c1ccc(Cl)c(Cl)c1
active: T-47D breast -56.7% [100 µM] | BT-549 breast -96% [100 µM] | MDA-MB-435 melanoma -96.5% [100 µM] | SW-620 colon -81.1% [100 µM] | MCF7 breast -66.4% [100 µM] | HCT-116 colon -93.4% [100 µM] | HCC-2998 colon -90.4% [100 µM] | KM12 colon -93.4% [100 µM]

O=C(Nc1ccc(Cl)c(Cl)c1)OCc1ccco1
active: MDA-MB-435 melanoma 0.451% | KM12 colon 8.03%
inactive: T-47D breast 38.4% | BT-549 breast 31.6% | SW-620 colon 40.4% | MCF7 breast 14.8% | HCT-116 colon 26.6% | HCC-2998 colon 56.4%

OC(c1cc(C23CC4CC(CC(C4)C2)C3)nc2c(Cl)cc(Cl)cc12)C1CCCCN1 (centres undefined)
active: T-47D breast -74.3% | MDA-MB-435 melanoma -66.1% | SW-620 colon -68.1% | MCF7 breast -80.7% | HCT-116 colon -84% | HCC-2998 colon -71.7% | KM12 colon -91.4%
inactive: BT-549 breast 37.7%

COc1cc(OC)c(/C=C/c2c3ccccc3cc[n+]2C)c(OC)c1
active: MDA-MB-435 melanoma 2.01% | KM12 colon 6.03%
inactive: T-47D breast 13% | BT-549 breast 17.8% | SW-620 colon 28.2% | MCF7 breast 12.9% | HCT-116 colon 18.5% | HCC-2998 colon 21.8%

O=C1C=CC(=O)N1c1cc(Cl)c(Cl)cc1Cl
inactive: T-47D breast 103% | BT-549 breast 97.9% | MDA-MB-435 melanoma 106% | SW-620 colon 110% | MCF7 breast 87.8% | HCT-116 colon 90% | HCC-2998 colon 103% | KM12 colon 106%

O=C(Nc1ccc(Cl)c(Cl)c1)Nc1ccccc1O
inactive: T-47D breast 50.7% | BT-549 breast 105% | MDA-MB-435 melanoma 76.2% | SW-620 colon 90.1% | MCF7 breast 51.9% | HCT-116 colon 60.7% | HCC-2998 colon 80.4% | KM12 colon 96.5%

CCN1/C(=C/C(C)=C/c2sc3ccc4ccccc4c3[n+]2CC)Sc2ccc3ccccc3c21
active: T-47D breast -69.8% | BT-549 breast -93.3% | MDA-MB-435 melanoma -97.2% | SW-620 colon -94.2% | MCF7 breast -84.5% | HCT-116 colon -69.5% | HCC-2998 colon -76.1% | KM12 colon -93.6%

CCC1CCCCN1C(=S)N/N=C(\C)c1ccccn1 (centres undefined)
inactive: BT-549 breast 30.8% | MCF7 breast 13% | HCC-2998 colon 17.9%
active: T-47D breast 4.58% | MDA-MB-435 melanoma 3.24% | SW-620 colon 9.32% | HCT-116 colon 5.51% | KM12 colon 4.56%

CCCCCCCCCCCCSC(=N)N
active: T-47D breast -35.5% | MDA-MB-435 melanoma -73.2% | SW-620 colon -61.5% | MCF7 breast -30.8% | HCT-116 colon -64.2% | HCC-2998 colon -80.5% | KM12 colon -21.1%
inactive: BT-549 breast 63.6%

Oc1cc(Cl)ccc1Cc1ccc(Cl)cc1O
inactive: T-47D breast 29.2% | BT-549 breast 33.9% | MDA-MB-435 melanoma 46.2% | SW-620 colon 81.2% | MCF7 breast 68.3% | HCT-116 colon 41.7% | HCC-2998 colon 88.1% | KM12 colon 98.7%

O=C(OC12CC3CC(CC(C3)C1)C2)c1ccc(NCc2cc(O)ccc2O)cc1
active: T-47D breast -70% | BT-549 breast -81.6% | MDA-MB-435 melanoma -46% | SW-620 colon -53.8% | MCF7 breast 6.06% | HCT-116 colon -82.9% | HCC-2998 colon -73.6% | KM12 colon -60.7%

CCN(CC)CC(O)CNc1ccc(NCC2CO2)c2c1C(=O)c1ccccc1C2=O (centres undefined)
active: T-47D breast -3.27% | BT-549 breast -56.9% | MDA-MB-435 melanoma -62.4% | SW-620 colon -28.7% | MCF7 breast -13% | HCT-116 colon -11.2% | HCC-2998 colon -83.5% | KM12 colon -69.1%

CCCCCCCCCCCC(=O)OC(C)C(=O)NCCCC (centres undefined)
inactive: T-47D breast 97.9% | BT-549 breast 92.5% | MDA-MB-435 melanoma 112% | SW-620 colon 98.5% | MCF7 breast 94.7% | HCT-116 colon 94.4% | HCC-2998 colon 80.2% | KM12 colon 105%

Cc1nn(CCO)c(C)c1N=[N+]([O-])c1c(C)nn(CCO)c1C
active: T-47D breast -3.43% | MDA-MB-435 melanoma -25.4% | SW-620 colon -61.2% | MCF7 breast 4.45% | HCT-116 colon -81.9%
inactive: BT-549 breast 50.5% | HCC-2998 colon 109% | KM12 colon 81%

CCN(CC)c1ccc(/C=C\C(=O)c2ccc(NC(C)=O)cc2)cc1
inactive: T-47D breast 76.3% | BT-549 breast 94.8% | MDA-MB-435 melanoma 10.9% | SW-620 colon 42.5% | MCF7 breast 71.3% | HCT-116 colon 58.6% | HCC-2998 colon 77.9% | KM12 colon 48.1%

CC(/C=N/NC(N)=S)Cc1ccc(C(C)C)cc1 (centres undefined)
inactive: T-47D breast 16.6% | BT-549 breast 64.1% | MDA-MB-435 melanoma 49.2% | SW-620 colon 63.5% | MCF7 breast 49.9% | HCT-116 colon 51.4% | HCC-2998 colon 51.9% | KM12 colon 89.5%

CCOc1ccc(C(CN2CCOCC2)C(C)=O)cc1OC (centres undefined)
inactive: T-47D breast 33.2% | BT-549 breast 91.2% | MDA-MB-435 melanoma 97.6% | SW-620 colon 60% | MCF7 breast 13.4% | HCT-116 colon 97.3% | HCC-2998 colon 115% | KM12 colon 93.3%

CCCOS(=O)(=O)c1ccccc1
inactive: T-47D breast 109% | BT-549 breast 129% | MDA-MB-435 melanoma 101% | SW-620 colon 101% | MCF7 breast 111% | HCT-116 colon 107% | HCC-2998 colon 102% | KM12 colon 103%

CCCCCCCCCCCCCCCCCC1=NCCCN1CCO
inactive: T-47D breast 103% | BT-549 breast 99.9% | MDA-MB-435 melanoma 115% | SW-620 colon 98.9% | MCF7 breast 86.7% | HCT-116 colon 114% | HCC-2998 colon 93.4% | KM12 colon 106%

COc1ccc2c(c1OC)OCC(CN(C)C)C2=O (centres undefined)
inactive: T-47D breast 69.5% | BT-549 breast 82.4% | MDA-MB-435 melanoma 96.1% | MCF7 breast 75% | HCT-116 colon 77.6% | HCC-2998 colon 105% | KM12 colon 96.8%
active: SW-620 colon -78.3%

COc1ccc(/C=C2/C(=O)ON=C2C)cc1
inactive: T-47D breast 93% | BT-549 breast 107% | MDA-MB-435 melanoma 109% | SW-620 colon 103% | MCF7 breast 106% | HCT-116 colon 112% | HCC-2998 colon 103% | KM12 colon 113%

Cc1cc(C(=O)c2ccc(Cl)cc2)ccc1O
inactive: T-47D breast 97% | BT-549 breast 94.7% | MDA-MB-435 melanoma 95.6% | SW-620 colon 98% | MCF7 breast 108% | HCT-116 colon 84.8% | HCC-2998 colon 102% | KM12 colon 103%

CN(C)c1ccc2cc3c(cc2c1)Oc1ccccc1N3.[Cl][Zn][Cl]
inactive: BT-549 breast 105% | SW-620 colon 11.8% | HCC-2998 colon 103% | KM12 colon 79.6%
active: T-47D breast -18.9% | MDA-MB-435 melanoma 6.73% | MCF7 breast 3.32% | HCT-116 colon 8.67%

O=C1C(=O)c2cccnc2-c2ncccc21
inactive: HCC-2998 colon 30.5%
active: T-47D breast -68.8% | BT-549 breast -11.7% | MDA-MB-435 melanoma -69.6% | SW-620 colon -95.6% | MCF7 breast -55.4% | HCT-116 colon -100% | KM12 colon -47.2%
